# According to PubChem BioAssay AID602229 (The Scripps Research Institute Molecular Screening Center, 2012):
# Screen size: about 360,000 compounds; about 1,300 (0.36%) were called active. The sample holds actives, similar compounds and a random draw of the others, so the mix is not that of the screen. Unmarked numbers belong to inactive results.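 The calls were made as follows: active = inhibition above the mean of all tested compounds plus 3 SD (cut at about 70% in these data); inactive = the rest.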
# Target: Photoreceptor-specific nuclear receptor (Homo sapiens) (UniProt Q9Y5X4)
# Experiment: NR2E3 agonists in two-hybrid cells, primary screen, cell-based, luminescence, CHO-S, Gal4-NCOR/VP16-NR2E3 (AID 602229);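 also: 0% = DMSO with NR2E3 transfected cells and 100% = cells lacking NR2E3 construct; higher means lower luciferase signal from less NR2E3 corepressor binding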
# Conditions: luciferase, at 3.98 µM, active compounds read high
# Chain of Photoreceptor-specific nuclear receptor (Homo sapiens) (Q9Y5X4 whole entry, looked up, the tested form may be a part): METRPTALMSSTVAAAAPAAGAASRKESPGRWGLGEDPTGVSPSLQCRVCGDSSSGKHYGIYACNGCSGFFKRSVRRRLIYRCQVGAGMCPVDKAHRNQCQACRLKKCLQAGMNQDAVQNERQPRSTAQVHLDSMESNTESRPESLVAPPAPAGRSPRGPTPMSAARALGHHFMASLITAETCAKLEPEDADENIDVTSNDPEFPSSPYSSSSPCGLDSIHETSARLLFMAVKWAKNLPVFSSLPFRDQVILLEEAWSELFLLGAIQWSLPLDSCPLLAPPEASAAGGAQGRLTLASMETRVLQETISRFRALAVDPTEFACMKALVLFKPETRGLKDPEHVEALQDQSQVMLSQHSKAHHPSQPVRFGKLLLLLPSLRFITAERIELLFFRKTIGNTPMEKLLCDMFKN
row,SMILES,inhibition of corepressor binding
1,O=C(NC(Nc1nc2ccc([N+](=O)[O-])cc2s1)(C(F)(F)F)C(F)(F)F)c1ccccc1,102% (active)
2,COc1ccc(CNC(=O)COc2cccnc2[N+](=O)[O-])cc1,-7.82%
3,Cc1ccnc(NC(=O)C2CCN(S(=O)(=O)c3c(C)c(C)cc(C)c3C)CC2)c1,80.9% (active)
4,CS(=O)(=O)c1ccc2nnn(OCC(=O)Nc3cccc(C#N)c3)c2c1,-3.52%
5,CC1CCCC(NC(=O)CN2CCN(Cc3ccc(Cl)cc3)C2=O)C1C (centres undefined),2.85%
6,COc1ccc(OC)c(NC(=O)CN(C)CCOc2ccc(Br)cc2)c1,7.2%
7,COc1cccc(CNC(=O)CCN2C(=S)NC(C)(C)CC2C)c1 (centres undefined),9.24%
8,Cc1ccnc2nc(C(=O)Nc3nnc(-c4ccccc4)o3)nn12,0.21%
9,COC(=O)[C@]1(S(=O)(=O)c2ccccc2)C[C@@H]2ON=C(c3ccc(OC)cc3)[C@@H]2C1,-7.87%
10,CC(C)n1c(-c2ccncc2)n[nH]c1=S,-6.98%
11,O=C(Nc1cccc(Cl)c1)Nc1ccccc1NS(=O)(=O)c1cccs1,-13.8%
12,CCN(CC)S(=O)(=O)c1ccc(N(C)Cc2ccc(C(F)(F)F)cc2)nc1,91.6% (active)
13,N#CCCN(C(=O)Nc1ccc(Cl)c(Cl)c1)C1CCCCC1,-1.19%
14,O=C(CN1CCC(NC(=O)C2CC2)CC1)Nc1ccccc1[N+](=O)[O-],-17.5%
15,COC(=O)c1cc(S(=O)(=O)NCC2CCN(Cc3ccc(Cl)cc3)CC2)cn1C,16.9%
16,Cc1ccc(O/C=C2\OC(=O)c3ccccc32)cc1,-37.1%
17,CC1CCN(CCCn2c(SCC(=O)NC3CCCC3)nc3ccccc3c2=O)CC1,-14.7%
18,COc1cc(C(=O)NCc2nnc(SCC(=O)Nc3nc4ccc(C)cc4s3)o2)cc(OC)c1OC,-10.1%
19,Cc1cc2ccccn2c1C(=O)c1cccc(S(=O)(=O)N2CCOCC2)c1,2.82%
20,COc1cccc(CNc2nc(NCc3ccccc3OC)nc3ccsc23)c1,54.7%

row,SMILES,inhibition of corepressor binding
1,Cc1nc2c(OCc3cccc(Cl)c3)cccn2c1N(C)CC1CC1,79.4% (active)
2,COc1ccc(CNC(=O)COC(=O)c2sccc2C)cc1OC,-4.67%
3,Cn1nccc1C(=O)NC1CCCc2c1cnn2-c1ccc(F)cc1F (centres undefined),107% (active)
4,Cc1nc(CNS(=O)(=O)c2cc([N+](=O)[O-])ccc2C)cs1,6.54%
5,CC(C)(CNC(=O)c1ccc(Cl)c(S(=O)(=O)N2CCc3ccccc3C2)c1)N1CCOCC1,-7.92%
6,CCCc1cc(=O)n2[nH]c(C)c(-c3ccc(Cl)cc3)c2n1,43.4%
7,CCCCN1C[C@H](c2ccc(Br)cc2)[C@@H](CC(=O)Nc2ccc(Br)cc2)C1=O,-20.7%
8,CC(C)(C)c1ccc(Oc2ccc(N)cc2)cc1,62.9%
9,COc1ccc(C(=O)NC2CCCc3c2cnn3-c2cccc(C)c2C)c(OC)n1 (centres undefined),91.3% (active)
10,Oc1c(Cl)cc(Cl)c(Cl)c1Cc1c(O)c(Cl)cc(Cl)c1Cl,90.7% (active)
11,O=C(CCc1nnc(CCCCc2ccccc2)o1)NC(c1cccnc1)C(F)(F)F (centres undefined),-10.3%
12,CCN(CC)S(=O)(=O)c1ccc(N(C)Cc2cccc(OC)c2OC)nc1,2.59%
13,CCCc1cc(=O)[nH]c(SCC(=O)c2c(N)n(CC(C)C)c(=O)n(C)c2=O)n1,5.16%
14,Cc1nc2c(OCc3ccc(Cl)cc3Cl)cccn2c1N(C)CC1CC1,-9.82%
15,CCCOc1ccc(CN(CCO)CCO)cc1C(=O)OC,5.92%
16,COc1ccc(CCNC(=O)COC(=O)Cc2cc(OC)c(OC)c(OC)c2)cc1,0.01%
17,COc1cc(C2/C(=C(\O)c3ccc4c(c3)CC(C)O4)C(=O)C(=O)N2c2nnc(C)s2)cc(OC)c1OC (centres undefined),-19.5%
18,Cc1nn(-c2ccccc2)c(=O)c2noc(C)c12,-0.89%
19,CCN(Cc1ccccc1)S(=O)(=O)c1cc2c3c(c1)CCN3C(=O)CC2,13.4%
20,NC(=O)COC(=O)c1ccc2c(c1)C(=O)N(Cc1ccco1)C2=O,-5.79%

row,SMILES,inhibition of corepressor binding
1,O=C(Cc1ccc(S(=O)(=O)N2CCOCC2)s1)N1CCN(c2ccc(C(F)(F)F)cc2[N+](=O)[O-])CC1,27.1%
2,COc1ccc(S(=O)(=O)N2CCN(C(C)C(=O)Nc3ccc(C(C)C)cc3)CC2)cc1 (centres undefined),94.6% (active)
3,CN(CC(=O)NCCN1CCOCC1)S(=O)(=O)c1ccc(F)cc1,-42.2%
4,c1ccc(C(=NNc2nc3ccccc3s2)c2ccccn2)cc1,89.7% (active)
5,O=C(CCNC(=O)c1ccc(Cl)cc1)NC1CCCc2ccccc21 (centres undefined),-14.3%
6,CCc1nc(N2CCN(C(C)=O)CC2)c2c3c(sc2n1)CCCC3,-27.3%
7,CC1(C)OC(=O)C2=C(CC(c3ccccc3)OC2CCc2ccccc2)O1 (centres undefined),-2.84%
8,OC[C@@H]1CN(Cc2cccs2)C[C@H](n2cnc3c(NC4CCCC4)ncnc32)O1,-11.2%
9,Cn1cc(CN2CCCCC2c2ccccn2)c(-c2ccc3c(c2)OCCO3)n1 (centres undefined),-4.51%
10,Cc1oc2c(F)c(F)c(F)c(F)c2c1S(=O)(=O)Nc1cccc(C(F)(F)F)c1,110% (active)
11,Cc1ccc(C)c(NC(=O)CN(C)C(=O)c2ccc3ncsc3c2)c1,-19.7%
12,CC(C)c1ccc(NC(=O)[C@@H](NC(=O)N2CC(=O)Nc3ccccc32)C(C)C)cc1,-32.4%
13,COc1ccc(S(=O)(=O)N2CCc3ccccc32)cc1C(=O)Nc1cc(S(C)(=O)=O)ccc1Cl,-23.6%
14,CCCCN1C(=O)CC(N2CCOCC2)C1=O (centres undefined),-4.28%
15,CSCCC(c1nnnn1Cc1ccccc1)N1CCN(C/C=C/c2ccccc2)CC1 (centres undefined),4.41%
16,CC(C)N(Cc1nnc(-c2ccc(Cl)cc2)o1)C(=O)C1=COCCO1,-16.3%
17,COc1ccc(NS(=O)(=O)c2ccc(Oc3c(C#N)cccc3C#N)cc2)cc1,86.5% (active)
18,CCc1ccc(CNC(=O)CCc2nc(-c3cccs3)no2)cc1,-4.34%
19,Cc1ccc(NC(=O)C(C)OC(=O)Cc2c[nH]c3ccccc23)cc1S(=O)(=O)N1CCOCC1 (centres undefined),20.8%
